# Calls of active or inactive are those of the source. The call rests on the fitted dose curve; in most records, active means well fitted curve in the direction sought with a large enough effect; inconclusive means small, poorly fitted or top-dose-only effect, or effect the other way, or another doubt; inactive means no such curve, though single readings can be large or run the other way.
# Molecular target: Pyruvate kinase PKLR (Homo sapiens) (UniProt P30613)
# Test: Secondary Concentration-Response Assay for Activators of Human Liver Pyruvate Kinase: for Probe SAR
# Conditions: purified hPK-L, ATP production, Kinase-Glo luminescence; series mostly up to 58.3 µM
# Summary of the method: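 Luciferase-coupled luminescence (Kinase-Glo) reports ATP made by 0.1 nM hPK-L from 0.5 mM PEP (at Km) and 0.1 mM ADP (about 10-fold below Km); pH 7.2 imidazole buffer, 1 h room temperature, in concentration-response format.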
# Pyruvate kinase PKLR (Homo sapiens), sequence (P30613 whole entry, looked up): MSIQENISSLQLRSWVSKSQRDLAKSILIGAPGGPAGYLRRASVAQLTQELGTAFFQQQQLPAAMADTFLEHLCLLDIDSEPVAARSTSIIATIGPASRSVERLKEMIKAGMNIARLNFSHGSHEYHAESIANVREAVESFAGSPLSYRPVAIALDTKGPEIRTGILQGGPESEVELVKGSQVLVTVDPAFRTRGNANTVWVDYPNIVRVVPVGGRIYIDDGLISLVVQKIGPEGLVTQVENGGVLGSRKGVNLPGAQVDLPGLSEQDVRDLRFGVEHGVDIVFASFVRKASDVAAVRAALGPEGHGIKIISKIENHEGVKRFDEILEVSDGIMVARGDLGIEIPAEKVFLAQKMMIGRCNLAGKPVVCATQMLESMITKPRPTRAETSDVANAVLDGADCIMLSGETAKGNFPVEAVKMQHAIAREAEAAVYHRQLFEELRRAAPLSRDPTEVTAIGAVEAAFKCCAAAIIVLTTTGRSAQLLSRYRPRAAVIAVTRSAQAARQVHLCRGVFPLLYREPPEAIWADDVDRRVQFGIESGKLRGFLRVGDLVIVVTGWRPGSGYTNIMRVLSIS
row,Compound,outcome
1,Cc1ccc(NS(=O)(=O)c2ccc3c(c2)oc(=O)n3C)cc1C,inactive
2,Fc1ccccc1-c1ccc(-c2nc3ccc(Cl)cn3c2Nc2ccc(Cl)cc2)o1,inactive
3,Cc1ccn2c(NC3CCCCC3)c(-c3ccc(C)o3)nc2c1,inactive
4,O=C1CCc2cc(S(=O)(=O)Nc3ccc(Cl)c(Cl)c3)c(F)cc2N1,inactive
5,Cc1ccc(NS(=O)(=O)c2cccc(C(=O)O)c2)cc1C,inactive
6,O=C1c2ccccc2C(=O)N1c1nccs1,inactive
7,Cc1ccc(NS(=O)(=O)c2cc3c(cc2N(C)C)NC(=O)CC3)cc1C,inactive
8,Cc1ccc(NS(=O)(=O)c2ccc3c(ccn3C)c2)cc1C,inactive
9,Cc1ccc(NS(=O)(=O)c2ccc3c(c2)CCC(=O)N3)cc1C,inactive
10,O=C1CCc2cc(S(=O)(=O)Nc3cccnc3)ccc2N1,inactive
11,Cc1ccc(NS(=O)(=O)c2ccc3c(c2)CCC(=O)N3)cc1Cl,inactive
12,O=C1CCc2cc(S(=O)(=O)Nc3ccccc3-c3ccccc3)ccc2N1,inactive
13,Cc1ccc2nc(-c3ccc(C)o3)c(Nc3ccc4c(c3)OCO4)n2c1,inactive
14,Cc1ccc2nc(-c3ccc(C)o3)c(Nc3ccc(F)cc3)n2c1,inactive
15,O=C1c2ccccc2C(=O)N1c1noc2ccccc12,inactive
16,CN(C)c1cccc(S(=O)(=O)N2CCCN(S(=O)(=O)c3ccc4c(c3)OCCO4)CC2)c1,inactive

row,Compound,outcome
1,Cc1ccc(Nc2c(-c3ccc(C)o3)nc3cccc(C)n23)cc1,inactive
2,CSc1cc2c(s1)c1cnn(Cc3cccc(O)c3)c(=O)c1n2C,inactive
3,O=C1c2ccccc2C(=O)N1c1cnc2ccccc2c1,inactive
4,O=C1c2ccccc2C(=O)N1c1ncccc1O,inactive
5,O=C1CCc2cc(S(=O)(=O)Nc3ccc(-c4ccccc4)cc3)ccc2N1,inactive
6,O=C1CCc2cc(S(=O)(=O)Nc3ccc(Cl)cc3)ccc2N1,inactive
7,O=C1c2ccccc2C(=O)N1c1ccccn1,inactive
8,Cc1ccc(NS(=O)(=O)c2ccc3c(c2)n(C)c(=O)n3C)cc1C,inactive
9,Cc1ccc(NS(=O)(=O)c2ccc3c(c2)CC(=O)N3C)cc1C,inactive
10,Cc1ccc(NS(=O)(=O)c2cc3c(cc2/C=C/c2ccccc2)NC(=O)CO3)cc1C,inactive
11,Cc1ccc(OC2=NS(=O)(=O)c3ccccc32)cc1,inactive
12,Cc1ccc(NS(=O)(=O)c2ccc(N3CCCC3=O)cc2)cc1C,inactive
13,COc1cccc(Cn2ncc3c4sc(S(C)=O)cc4n(C)c3c2=O)c1 (configuration not stated),inactive
14,COc1ccc(-c2nc3ccccn3c2Nc2ccccc2C)cc1,inactive
15,O=C1c2ccccc2C(=O)N1c1cccc2ccncc12,inactive
16,N#Cc1ccc(NS(=O)(=O)c2ccc3c(c2)CCC(=O)N3)cc1,inactive

# Reference: PubChem BioAssay AID2535 (National Center for Advancing Translational Sciences (NCATS), 2010)
